Screening data from PubChem BioAssay.
Only some compounds are listed: those with a hit (about 1.7% of all), similar ones and a draw of the others.
F508del corr: CFTR F508del correction in bronchial cells | AID 720511 | activity (quench increase), % at 7.58 µM | CFBE cells, YFP halide quenching; stimulated with forskolin plus potentiator P3; % fluorescence drop versus neutral controls | hit rate 0.36% among 350,000;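 active means mean added fluorescence quench of at least 8% versus neutral control, with both replicates also reaching 8%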;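 further: cells transiently co-express mutant CFTR-F508del with the halide-sensitive YFP; corrector assay measuring rescue of mutant channel to the surface after 24 h compound exposure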
Vif inh: HIV Vif inhibition. HEK293T cells, Vif self-association by quenched fluorescence, imaging, 24 h. inhibition, % at 7.49 µM. hit rate 0.35% among 340,000. AID 602346; in the data active means inhibition above about 50%, passing the limit was not always enough
FGF22 binding: binders of recombinant human FGF22 by thermal shift; Q9HCT0; SYPRO orange fluorescence; percent of sucrose octasulfate shift, DMSO zero; activity (Tm shift, normalised), % at 9.99 µM; hit rate 1.5% among 340,000;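 active means mean Tm shift, scaled 0 neutral to 100 positive control, at about 1.3% or above, every replicate too, limit read from the data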
Target sequence (Q9HCT0 whole entry, looked up): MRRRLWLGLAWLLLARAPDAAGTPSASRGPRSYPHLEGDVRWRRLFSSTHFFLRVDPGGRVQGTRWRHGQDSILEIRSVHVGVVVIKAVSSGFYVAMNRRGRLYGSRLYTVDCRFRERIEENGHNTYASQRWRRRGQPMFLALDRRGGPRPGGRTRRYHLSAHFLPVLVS
Of the large screens only hits and unclear results are named; the others gave an inactive call.

OC[C@@H]1[C@@H](c2ccccc2)C2(CN(CC3CC3)C2)N1Cc1ccc(F)cc1	none (no result: Vif inh)
O=C(NN=Cc1ccccc1O)C1CC1	FGF22 binding 43.2
O=C(OCC(=O)N1CCN(C(=O)c2ccco2)CC1)c1ccc(Cl)cc1	none
C[C@@H](NC(=O)C[C@@H]1CC[C@H](NC(=O)CN2CCOCC2)[C@H](CO)O1)c1ccccc1	none (no result: Vif inh)
Cc1ccc(/C=N/NC(=O)c2nnn(-c3nonc3N)c2CSc2ccccc2)o1	FGF22 binding 43
COC(=O)C1=C(C)N(C)C(=S)NC1c1ccc(Cl)cc1 (stereo not drawn)	FGF22 binding 44.2
C[C@@H]1CN([C@@H](C)CO)C(=O)c2cc(NS(=O)(=O)c3cn(C)cn3)ccc2O[C@@H](C)CCCCO[C@H]1CN(C)C(=O)c1ccncc1	none (no result: Vif inh)
O=C(c1ccc2ccccc2c1)N1CCN(Cc2ccccc2)CC1	F508del corr 10.6
COc1cc(NC(=S)N2CCN(CCO)CC2)c(OC)cc1Cl	none (no result: FGF22 binding)
Cc1ccc(/C=N/NC(=O)c2cc(C3CC3)nc3ccccc23)o1	FGF22 binding 43.4
CO[C@H]1CN(C)C(=O)c2cc(NC(=O)NC3CCCCC3)ccc2OC[C@@H](C)N(CCc2ccccc2)C[C@@H]1C	none (no result: Vif inh)
COc1ccc(C#Cc2cnc3c(c2)C(=O)N([C@@H](C)CO)C[C@@H](C)[C@H](CN(C)C(=O)Nc2cccc(OC)c2)O3)cc1	none (no result: Vif inh, FGF22 binding)
C[C@H](NC(=O)C[C@H]1CC[C@H]2[C@@H](COC[C@H](O)CN2C(=O)Nc2ccccc2)O1)c1ccccc1	none (no result: Vif inh)
CCc1csc(N2[C@H](C#N)[C@H](c3ccc(C4=CCCC4)cc3)[C@H]2CO)n1	none (no result: Vif inh)
COc1ccc(S(=O)(=O)Nc2ccc3c(c2)C(=O)N([C@H](C)CO)C[C@H](C)[C@H](CN(C)C(=O)Nc2ccccc2)OCCCC[C@H](C)O3)cc1	none (no result: Vif inh)
Cc1nn(C)cc1-c1cc(C(=O)O)c2ccccc2n1	none
O=C(C[C@@H]1CC[C@H]2[C@@H](COC[C@H](O)CN2CC2CCOCC2)O1)NCC1CCCCC1	none (no result: Vif inh)
C=CCn1c(SCC(=O)Nc2ccc(F)cc2)nc2cc(C(=O)O)ccc2c1=O	none
CC(=O)Nc1ccc2c(c1)C(=O)N(C)[C@@H]1CC[C@@H](CC(=O)NCc3ccc4c(c3)OCO4)O[C@H]1CO2	none (no result: Vif inh)
COCCNC(=O)C[C@H]1C[C@@H]2c3cc(NC(=O)NC4CCCC4)ccc3O[C@@H]2[C@@H](CO)O1	none (no result: Vif inh)
C[C@@H]1CN([C@@H](C)CO)C(=O)c2cc(NC(=O)C3CCCCC3)ccc2O[C@@H]1CN(C)S(C)(=O)=O	none (no result: Vif inh)
CCC(=O)N(CCC1(C(C)C)CCOC(C)(C)C1)Cc1ccco1 (stereo not drawn)	Vif inh 109 (no result: F508del corr, FGF22 binding)
CCOC(=O)c1ccc2nc(NC(C)=O)sc2c1	FGF22 binding 43
C[C@@H]1CN([C@H](C)CO)C(=O)Cc2cc(NS(C)(=O)=O)ccc2O[C@H]1CN(C)Cc1ccc(C(=O)O)cc1	none (no result: Vif inh)
CC(C)NC(=O)Nc1ccc2c(c1)C(=O)N([C@@H](C)CO)C[C@@H](C)[C@H](CN(C)C(=O)Nc1ccc3c(c1)OCO3)OCCCC[C@@H](C)O2	none (no result: Vif inh)
O=C(O)C1Cc2ccccc2CN1S(=O)(=O)c1ccc(Cl)cc1 (stereo not drawn)	none
CN1c2ccc(-c3ccc(C#N)cc3)cc2[C@H]2[C@H](CCN2S(=O)(=O)c2cccc(F)c2)[C@H]1CO	F508del corr 15.5 (no result: Vif inh)
CCCNC(=O)N(C)C[C@H]1Oc2cc(-c3ccncc3)ccc2S(=O)(=O)N([C@@H](C)CO)C[C@@H]1C	none (no result: Vif inh)
CO[C@H]1CN(C)C(=O)c2cc(NC(C)=O)ccc2OC[C@@H](C)N(C(=O)C2CCC2)C[C@@H]1C	none (no result: Vif inh)
O=C(N[C@@H]1CC[C@@H](CCNS(=O)(=O)c2ccccc2Cl)O[C@H]1CO)c1ccccc1	none (no result: Vif inh)
O=C1CN(S(=O)(=O)Cc2ccccc2)C[C@H]2[C@H](c3ccc(C#Cc4cccnc4)cc3)[C@@H](CO)N12	none (no result: Vif inh, FGF22 binding)
CO[C@@H]1CN(C)C(=O)c2cc(NS(C)(=O)=O)ccc2OC[C@@H](C)N(C(=O)CC2CC2)C[C@@H]1C	none (no result: Vif inh, FGF22 binding)
COCC(=O)N1[C@H](CO)[C@H](c2ccccc2-c2cccc(F)c2)[C@@H]1C#N	none (no result: Vif inh)
c1ccc(Cn2c(NCc3ccccn3)nc3ccccc32)cc1	FGF22 binding 43
C[C@@H]1CN([C@@H](C)CO)C(=O)c2cc(/C=C/c3ccccc3)cnc2O[C@@H]1CN(C)C(=O)c1ccc2c(c1)OCO2	none (no result: Vif inh)
CCN(CC)C(=O)CCCOc1ccc(Cl)cc1Cl	none (no result: F508del corr, FGF22 binding)
COc1cccc(-n2nc(C(N)=O)c(O)cc2=O)c1	FGF22 binding 43
O=C(COc1nncc2ccccc12)Nc1ccc(F)c(F)c1	FGF22 binding 43
CC(C)SCC(=O)Nc1ncc2c(n1)-c1ccccc1CC2	FGF22 binding 44
C/C=C/C(=O)OCC(=O)Nc1ccc(C)c(S(=O)(=O)N(C)C)c1	FGF22 binding 43.6
O=C(COC(=O)c1c(F)cccc1F)Nc1ccccc1OC(F)F	Vif inh 50.6
CCCOc1ccc(C(CC(=O)O)NC(=O)c2sc3ccccc3c2Cl)cc1 (stereo not drawn)	FGF22 binding 43
O=C(CN1CCOCC1)NCC[C@@H]1CC[C@H](NC(=O)Nc2ccc(C(F)(F)F)cc2)[C@H](CO)O1	none (no result: Vif inh)
CCc1ccccc1NC(=O)CCN1C(=O)C2C3CCC(C3)C2C1=O (stereo not drawn)	FGF22 binding 44
C[C@@H]1CN([C@@H](C)CO)C(=O)c2cc(NS(=O)(=O)c3ccc(F)cc3)ccc2O[C@@H](C)CCCCO[C@@H]1CN(C)C(=O)Nc1ccc(F)cc1	none (no result: Vif inh)
OCCC1CN(Cc2ccc3ncccc3c2)CCN1Cc1ccccc1 (stereo not drawn)	none
C[C@H](CO)N1C[C@H](C)[C@@H](CN(C)Cc2ccccn2)Oc2cc(-c3ccc(C#N)cc3)ccc2S1(=O)=O	none (no result: Vif inh, FGF22 binding)
CCOc1cc(N2CCOCC2)c(OCC)cc1NC(=O)CN1C(=O)NC2(CCCCC2)C1=O	F508del corr 22, Vif inh inconclusive
COc1ccc(-c2cc(-c3ccccc3)no2)cc1	none
CO[C@@H]1CN(C)C(=O)c2cc(NS(C)(=O)=O)ccc2OC[C@H](C)N(C(=O)C2CCC2)C[C@@H]1C	none (no result: Vif inh)
COc1ccc(CCN2C(=O)C=CC2=O)cc1OC	none
CC(NC(=O)COC(=O)/C=C/c1ccc([N+](=O)[O-])cc1)c1ccccc1 (stereo not drawn)	none (no result: F508del corr)
O=C(Nc1cccc(F)c1)c1ccc(-c2ccccc2C(F)(F)F)o1	none (no result: Vif inh)
COc1ccc(Cl)cc1C(=O)NNC(=O)CCNS(=O)(=O)c1ccccc1	F508del corr 10
COc1ccccc1-c1ccc2c(c1)[C@H]1[C@H](CCN1C(=O)C1CC1)[C@@H](CO)N2	none (no result: Vif inh)
C[C@H](CO)N1C[C@H](C)[C@H](CN(C)C(=O)Nc2cccc3ccccc23)Oc2c(NC(=O)Nc3ccc(F)cc3)cccc2C1=O	none (no result: Vif inh)
O=C(NNC(=O)c1cccs1)c1ccc([N+](=O)[O-])cc1	FGF22 binding 43.5 (no result: Vif inh)
COc1ccc(-c2cnc3c(c2)C(=O)N([C@@H](C)CO)C[C@H](C)[C@H](CN(C)S(=O)(=O)c2ccc(OC)cc2)O3)cc1	none (no result: Vif inh, FGF22 binding)
C[C@H](CO)N1C[C@H](C)[C@H](CN(C)Cc2ccc3c(c2)OCO3)Oc2ncc(C#Cc3ccccc3)cc2C1=O	none (no result: Vif inh)
COc1ccc2ccccc2c1/C=N/NC(=O)c1nnn(-c2nonc2N)c1C(C)C	none
